TDP1 cell noCPT: qHTS for Inhibitors of human tyrosyl-DNA phosphodiesterase 1 (TDP1): qHTS in cells in absence of CPT. DT40 Tdp1-/- hTDP1 cells, no CPT, ATP luminescence, 48 h. Potency, µM (top dose mostly 46.2 µM), for the others: at the top dose activity change, negative = growth inhibition, hits mostly inhibitors. 15% of 420,000 active. AID 686978, 2013; further: nearly all actives have a fitted effect of over 55% in size
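Stably hTDP1-transfected Tdp1-null chicken DT40 cells were treated with library compounds minus camptothecin and grown for at least 48 hr at 37 °C, after which cellular ATP was quantified by luminescence.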
GCN5L2 inh: inhibitors of human GCN5L2 histone acetyltransferase | Q92830 | GCN5L2 HAT assay, ThioGlo1 CoA-SH fluorescence | Potency, µM (doses to about 58.9 µM), for the others: top-dose activity change, negative = inhibition, actives largely listed as inhibitors | 0.21% of 390,000 active
Target sequence (Q92830 whole entry, looked up): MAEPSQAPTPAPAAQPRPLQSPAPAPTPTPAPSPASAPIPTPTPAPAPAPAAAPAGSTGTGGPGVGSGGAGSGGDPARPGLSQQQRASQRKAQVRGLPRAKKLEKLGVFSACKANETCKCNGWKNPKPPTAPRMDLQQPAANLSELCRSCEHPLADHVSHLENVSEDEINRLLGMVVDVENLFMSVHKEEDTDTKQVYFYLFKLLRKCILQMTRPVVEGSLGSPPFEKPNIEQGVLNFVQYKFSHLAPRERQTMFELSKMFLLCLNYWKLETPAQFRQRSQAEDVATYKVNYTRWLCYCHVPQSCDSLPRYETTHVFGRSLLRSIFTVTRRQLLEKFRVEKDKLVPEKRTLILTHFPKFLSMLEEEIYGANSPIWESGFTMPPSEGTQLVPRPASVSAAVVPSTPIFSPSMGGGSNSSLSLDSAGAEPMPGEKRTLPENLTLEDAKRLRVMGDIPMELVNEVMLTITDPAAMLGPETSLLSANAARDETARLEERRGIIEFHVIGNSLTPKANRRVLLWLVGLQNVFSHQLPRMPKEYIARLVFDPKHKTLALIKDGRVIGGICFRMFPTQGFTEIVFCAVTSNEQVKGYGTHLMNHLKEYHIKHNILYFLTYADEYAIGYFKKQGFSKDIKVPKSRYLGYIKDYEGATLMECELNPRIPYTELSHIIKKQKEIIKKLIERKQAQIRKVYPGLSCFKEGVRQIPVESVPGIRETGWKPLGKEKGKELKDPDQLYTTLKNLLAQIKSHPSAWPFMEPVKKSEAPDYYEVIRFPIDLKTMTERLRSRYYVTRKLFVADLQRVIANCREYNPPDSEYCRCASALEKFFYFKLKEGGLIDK
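qHTS, 1536-well. 20nM enzyme, pH 7.5 HEPES/EDTA/Tween-20 buffer; 15 min compound preinc., RT. Start: 75uM H3(1-25), 70uM AcCoA, 50uM ThioGlo1. Read Ex340/Em540 at t=0 (autofluorescence flag) and t=20 min.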
VDR inh: blocks the human vitamin D receptor. AID 504847. Potency, µM, without a hit: max response, negative = inhibition, usual class: inhibitors. VDR-SRC2-3 peptide fluorescence polarization, 2 h. 0.93% of 400,000 active
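Fluorescence polarization assay measuring small-molecule disruption of VDR binding to the coregulator peptide SRC2-3. Compounds were pin-transferred (23 nl) into the reagent mix and incubated 2 h at room temperature before reading.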
TDP1 inh: blocks human tyrosyl-DNA phosphodiesterase 1; recombinant TDP1, AlphaScreen DNA substrate cleavage; Potency, µM (top dose mostly 130 µM), for inactives: at the highest dose activity change, negative = inhibition, most hits filed as inhibitors; 0.28% of 350,000 active; AID 485290; further: nearly all actives have a fitted effect of over 40% in size
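Steps: enzyme plus compound, 15 min RT; add biotin/phosphotyrosine-FITC oligonucleotide (15 nM final), react 5 min; add donor/acceptor beads (10 ug/ml final), 10 min; read AlphaScreen. Tdp1 at 1 nM final.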
PLK1 PBD inh: blocks phosphopeptide binding to human PLK1 polo-box domain. P53350. Potency, µM, for inactives: max response, negative = inhibition, hits mostly inhibitors. Plk1 PBD binding of FITC phosphopeptide, fluorescence polarization. 2.8% of 360,000 active; further: series mostly up to about 57 µM; nearly all actives have a fitted effect of over 65% in size
TDP1 cell CPT: DT40-hTDP1 cell growth loss with CPT | chicken DT40 Tdp1-/-;hTDP1 cells + 20 nM CPT, ATP luminescence, 48 h | Potency, µM (series often up to 46.2 µM), without a hit: at the top dose activity change, negative = growth inhibition, usual class: inhibitors | 12% of 420,000 active | AID 686979; further: nearly all actives have a fitted effect of over 55% in size
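Cell growth measured by CellTiter-Glo luminescence after a minimum 48 h, 37 C compound exposure with 20 nM CPT in Tdp1-knockout DT40 cells stably expressing hTDP1, seeded 400/well; qHTS titration format.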
An asterisk follows results filed as active; [ ] = remark or other dose. Rows were chosen to be rich in hits. Some 18% of all compounds tested hit in one or more screens of this group. The call rests on the fitted dose curve; in most records, active means well fitted curve in the direction sought with a large enough effect; inconclusive means small, poorly fitted or top-dose-only effect, or another doubt; inactive means no such curve, though single readings can be large; an effect the other way counts as inactive or inconclusive. On the % scale 0 is the no-effect control and ±100 the full control effect; potency means the concentration at half of the fitted maximal effect.

How did CC(C)c1ccc(NC(=O)N2C[C@H]3C[C@@H](C2)c2cccc(=O)n2C3)cc1 do in these assays?
TDP1 cell noCPT: 5.4%; GCN5L2 inh: -10.4%; VDR inh: 6.0%; PLK1 PBD inh: -5.9%; TDP1 cell CPT: -19.5%

Results for FC(F)(F)c1ccccc1N1CC1c1ccncc1 (stereo not given) ?
TDP1 cell noCPT: -1.4%; GCN5L2 inh: 9.5%; VDR inh: -7.9%; PLK1 PBD inh: -0.1%; TDP1 cell CPT: -28.4%

How did O=C(COc1ccc(Cl)cc1)N(c1ccccc1Cl)C1CN2CCC1CC2 (stereo not given) do in these assays?
TDP1 cell noCPT: 16.4µM*; GCN5L2 inh: 1.3%; VDR inh: -17.0%; PLK1 PBD inh: -12.1%; TDP1 cell CPT: 23.1µM*

How did O=C(CN1CCCC1)Nc1ccc(Cl)cc1C(=O)c1ccccc1 do in these assays?
TDP1 cell noCPT: -20.0%; GCN5L2 inh: -10.0%; VDR inh: -11.4%; TDP1 inh: 0.0%; PLK1 PBD inh: -10.2%; TDP1 cell CPT: inconclusive

Results for Cc1nc(C)c(C(=O)NN=Cc2ccc(N(CCCl)CCCl)cc2)s1 ?
TDP1 cell noCPT: 11.6µM*; VDR inh: -17.7%; PLK1 PBD inh: -7.5%; TDP1 cell CPT: inconclusive

How did Cc1cc(C)cc(Nc2nc3ccc(C)cc3n3cnnc23)c1 do in these assays?
TDP1 cell noCPT: inconclusive; GCN5L2 inh: -12.2%; VDR inh: -26.7%; PLK1 PBD inh: -8.1%; TDP1 cell CPT: -24.9%

How did COCCOc1ccc(C(F)(F)F)cc1NC(=O)CN1C(=O)NC2(CCCc3ccccc32)C1=O (stereo not given) do in these assays?
TDP1 cell noCPT: 25.9µM*; GCN5L2 inh: -11.7%; VDR inh: 10.7%; TDP1 inh: 0.3%; PLK1 PBD inh: -4.1%; TDP1 cell CPT: inconclusive

What do the screens show for `CN(C)c1ccc(/C=C2/C(=O)NC(=O)N(CCc3ccc(F)cc3)C2=O)cc1`?
TDP1 cell noCPT: inconclusive; GCN5L2 inh: inconclusive; VDR inh: inconclusive; TDP1 inh: -0.6%; PLK1 PBD inh: 5.97µM*; TDP1 cell CPT: inconclusive

Results for CC(=O)OC1CCC2(C)C(CCC3C4CC(N5CC5)C(C(C)=O)C4(C)CC(=O)C32)C1 (stereo not given) ?
TDP1 cell noCPT: 14.6µM*; VDR inh: -9.6%; PLK1 PBD inh: -7.1%; TDP1 cell CPT: 11.6µM*

How did CCC(C)N1C(=O)/C(=C\c2cc3c4c(c2)CCCN4CCC3)C(=O)NC1=S (stereo not given) do in these assays?
TDP1 cell noCPT: inconclusive; GCN5L2 inh: -21.4%; VDR inh: inconclusive; TDP1 inh: -2.6%; PLK1 PBD inh: 0.947µM*; TDP1 cell CPT: inconclusive

Results for FC(F)(F)c1ccc(NC2=NCCCS2)cc1 ?
TDP1 cell noCPT: -22.5%; GCN5L2 inh: 1.5%; VDR inh: 16.6%; PLK1 PBD inh: -4.9%; TDP1 cell CPT: -17.9%

What do the screens show for `CCC(=O)N1N=C(c2c(O)n(C)c(=O)n(C)c2=O)CC1c1ccccc1` (stereo not given)?
TDP1 cell noCPT: 4.11µM*; GCN5L2 inh: -1.3%; VDR inh: -12.3%; TDP1 inh: 7.0%; PLK1 PBD inh: -1.6%; TDP1 cell CPT: 3.66µM*

How did COc1cc(C2c3cc4c(cc3CC3COC(=O)C32)OCO4)cc(OC)c1OC (stereo not given) do in these assays?
TDP1 cell noCPT: 0.0052µM*; GCN5L2 inh: -11.8%; VDR inh: -13.6%; TDP1 inh: 0.5%; PLK1 PBD inh: -9.8%; TDP1 cell CPT: 0.0206µM*

How did CC/C=C\C[C@@H](/C=C/C=C\C/C=C\C/C=C\CCCC(=O)O)OO do in these assays?
VDR inh: 4.0%; TDP1 inh: 3.1%
